Results on five compounds are retold here after PubChem BioAssay (NCI).

The panel holds about 83,000 compounds, 20% with a hit somewhere; the sample as a whole holds those more often.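 Values shown are percent growth following 48 h exposure of cells in 96-well plates to a single concentration of compound; below 10 was considered active.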 A number with no mark means an inactive call. Active and inactive are the calls of the source.

Among the test systems are RXF 393 renal; SK-MEL-5 melanoma; SK-MEL-28 melanoma; EKVX NSCLC; CCRF-CEM leukemia; OVCAR-4 ovarian; IGROV1 ovarian; T-47D breast; MDA-MB-435 melanoma; SW-620 colon; MCF7 breast; HCT-116 colon; KM12 colon; A549/ATCC NSCLC; CAKI-1 renal; HCC-2998 colon; OVCAR-8 ovarian.
What all share (assay): NCI-60 one-dose screen, 48 h (100 = growth as untreated, 0 = no growth, -100 = all killed)
Holding throughout (conditions): 10 µM

Regarding `Cc1ccc2c(c1)C(=O)/C(=C/c1c[nH]c3ccccc13)S2`, the growth in the test with RXF 393 renal is -28.1% (active); with SK-MEL-5 melanoma, 59%; in the test on SK-MEL-28 melanoma, 65.2%; in the test on EKVX NSCLC, 50.8%; in the test on CCRF-CEM leukemia, 29.2%; with OVCAR-4 ovarian, 40.9%. Moreover, the growth was 59.8% in the test on IGROV1 ovarian; 33.5% in the test with T-47D breast; 43.8% with MDA-MB-435 melanoma; 28.6% in the test with SW-620 colon; 18.6% in the test on MCF7 breast; 14.2% in the test with HCT-116 colon. The growth in the test with KM12 colon was 35.1%.
Turning to `CC1(C)CC(=O)C2=C(C1)N(Cc1ccc(C(=O)O)cc1)C1=C(C(=O)CC(C)(C)C1)C2c1ccc(Cl)cc1`, the growth in the test on A549/ATCC NSCLC is 99.3%; in the test with RXF 393 renal it was 111%; in the test with SK-MEL-5 melanoma it was 99.9%; in the test on CAKI-1 renal it was 90.5%; with CCRF-CEM leukemia it was 102%; in the test on OVCAR-4 ovarian it was 99.5%. Also, the growth with T-47D breast is 91.9%; with MDA-MB-435 melanoma it was 102%; with SW-620 colon it was 101%; in the test with MCF7 breast, 89.6%; with HCT-116 colon it was 106%; with HCC-2998 colon, 101%. Also, the growth with KM12 colon was 108%.
For the compound `O=C(CC(=O)Nc1ccc(Oc2ncnc3scc(Nc4n[nH]c(=S)s4)c23)cc1)Nc1ccc(Cl)cc1`, the growth in the test with RXF 393 renal is 94.8%; in the test on SK-MEL-5 melanoma it was 89%; in the test with SK-MEL-28 melanoma it was 101%; in the test with CAKI-1 renal, 62.9%; with CCRF-CEM leukemia, 58.1%; in the test with OVCAR-4 ovarian it was 90.2%. Moreover, the growth in the test on IGROV1 ovarian is 62.2%; in the test with T-47D breast, 55.1%; in the test with MDA-MB-435 melanoma it was 83.2%; in the test on SW-620 colon, 93.5%; with MCF7 breast, 11.7%; in the test on HCT-116 colon, 92.5%. The growth in the test with HCC-2998 colon is 99.8%.
With `Cc1cc(N=C2NC(=O)S/C2=C\c2ccc(F)cc2)n[nH]1`, the growth in the test with RXF 393 renal is -37.4% (active); in the test with SK-MEL-5 melanoma it was 16.5%; in the test on CCRF-CEM leukemia, 9.4% (active); in the test with OVCAR-4 ovarian, 22.7%; in the test on T-47D breast, 18.1%; with MDA-MB-435 melanoma, -11.3% (active). In addition, the growth was 20.7% in the test on SW-620 colon, 7.74% (active) in the test on MCF7 breast, -51.5% (active) in the test on HCT-116 colon and 28.2% in the test on KM12 colon.
In the case of `O=C(Nc1ccc(Oc2ncnc3scc(Nc4n[nH]c(=S)s4)c23)cc1)C1(C(=O)Nc2cccc(C(F)(F)F)c2)CC1`, the growth in the test with RXF 393 renal is 118%; in the test on SK-MEL-5 melanoma, 95%; in the test on SK-MEL-28 melanoma it was 108%; in the test on CCRF-CEM leukemia, 111%; with OVCAR-8 ovarian it was 103%; in the test with OVCAR-4 ovarian, 108%. Besides, the growth was 70% in the test on IGROV1 ovarian; 86.7% with T-47D breast; 105% with MDA-MB-435 melanoma; 103% in the test with SW-620 colon; 23.3% in the test with MCF7 breast; 99.7% in the test with HCT-116 colon. Further, in the test with HCC-2998 colon, the growth is 107%.
